Results filed as inconclusive are left out. Active and inactive are the calls of the source. The calls were made as follows, unless noted: active = hit-call score of the fitted dose curve at least 0.9, where 1 is the maximum; inactive = score below 0.9.
Key:
[1] = molecular target: Retinoic acid receptor alpha (Homo sapiens) (UniProt P10276); test: ATG_DR5_RAR_CIS: Attagene CIS-FACTORIAL HepG2 Assay for human Retinoic Acid Receptor Alpha (RARE), DR5 submotif (AID 2282934); settings: HepG2 Attagene cis-factorial RARE DR5 reporter, mRNA; actives raise or lower the signal;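 as to AC50: reporter responds to endogenous RAR alpha beta and gamma in HepG2 not RARA alone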
How it was run: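 HepG2 cells transiently transfected with multiplexed reporter units under cis (DR5 RARE) promoters, so endogenous transcription factor activity is measured. After 24 h compound exposure, reporter mRNA is quantified by RT-PCR with fluorescent labelling and capillary electrophoresis; bidirectional fitting versus DMSO.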

[2] = molecular target: Hepatocyte nuclear factor 3-beta (Homo sapiens) (UniProt Q9Y261); test: ATG_FoxA2_CIS: Attagene CIS-FACTORIAL HepG2 Assay for human Forkhead box A2 (FOXA2) (AID 2282942); settings: HepG2 cis-reporter transcription factor activity, 24 h; actives raise or lower the signal
How it was run: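 Endogenous transcription factor activity is captured via cis-element-driven reporter transcripts in transfected HepG2. Total RNA taken at 24 h post-dosing; labelled RT-PCR products resolved by capillary electrophoresis. Gain or loss fitted versus DMSO.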

[3] = ATG_GRE_CIS: Attagene CIS-FACTORIAL HepG2 Assay for human Glucocorticoid Response Elements (GRE) (AID 2282947); settings: HepG2 GRE cis-reporter, Attagene multiplex mRNA; actives raise or lower the signal
How it was run: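 Cells (HepG2) bearing transfected cis-promoter reporter transcription units were treated with chemical for 24 hours. Reporter mRNA was measured via RT-PCR with capillary electrophoresis, and activity was fitted in both directions relative to DMSO.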

[4] = ATG_M_32_CIS: Attagene CIS-FACTORIAL HepG2 Assay for M32 Transcription Factor (Internal Marker) (AID 2282949); settings: HepG2 Attagene cis-factorial M32 reporter, mRNA; actives raise or lower the signal;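 also: background control marker of the multiplexed CIS panel rather than a real target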
How it was run: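 HepG2 transfectants (cis-regulated reporter transcription units) dosed 24 h. Reporter mRNA by RT-PCR plus CE, analysed as gain or loss relative to DMSO.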

[5] = ATG_MRE_CIS: Attagene CIS-FACTORIAL HepG2 Assay for human Metal Responsive Element (MRE) (AID 2282954); settings: HepG2 MRE cis-reporter transcription, Attagene multiplex; actives raise or lower the signal
How it was run: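 Cells were transfected with cis-promoter reporter transcription units, then dosed for 24 h. RNA was reverse-transcribed, amplified, fluorescently labelled and resolved by capillary electrophoresis, and activity was fitted in both directions relative to DMSO.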

[6] = ATG_RORE_CIS: Attagene CIS-FACTORIAL HepG2 Assay for human RAR-related Orphan Receptor Element (RORE) (AID 2282959); settings: HepG2 Attagene cis-factorial RORE reporter, mRNA; actives raise or lower the signal
How it was run: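 RORE reporter transcripts reflecting endogenous factor activity were read after 24 h compound exposure of transfected HepG2 cells, using reverse transcription, PCR, fluorescent labelling and capillary electrophoresis sizing. Gain or loss fitted against DMSO.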

[7] = ATG_M_32_TRANS: Attagene TRANS-FACTORIAL HepG2 Assay for M32 Transcription Factor (Internal Marker) (AID 2282984; active = hit-call score of the fitted dose curve at least 0.9, where 1 is the maximum;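 also: transcript level of a background control reporter unit measured by RT-PCR and capillary electrophoresis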); settings: HepG2 Attagene TRANS M32 internal marker reporter
How it was run: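 After 24 h dosing of transfected HepG2 cells, total RNA was reverse-transcribed, reporter sequences PCR-amplified, 6-FAM labelled by primer extension and HpaI-digested before capillary electrophoresis. Signal increase over DMSO was fitted.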

[8] = ATG_NF_kB_CIS: Attagene CIS-FACTORIAL HepG2 Assay for human Nuclear Factor Kappa B (NF-kB) (AID 2282991); settings: HepG2 Attagene cis-factorial NF-kB reporter mRNA; actives raise or lower the signal
How it was run: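 Readout is reporter transcript level, gain or loss versus DMSO, measured 24 h post-dose via RT-PCR, fluorescent labelling and capillary electrophoresis. Human HepG2 liver cells carried transiently transfected CIS reporter constructs reflecting endogenous factors.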

[9] = molecular target: human Peroxisome Proliferator-activated Receptor alpha (PPARa), PPARA (gene 5465) (UniProt Q07869); test: ATG_PPARa_TRANS: Attagene TRANS-FACTORIAL HepG2 Assay for human Peroxisome Proliferator-activated Receptor alpha (PPARa) (AID 2283001; active = hit-call score of the fitted dose curve at least 0.9, where 1 is the maximum)
How it was run: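 Cells (HepG2) are transfected with multiple reporter transcription units, exposed to chemical for 24 h, then total RNA is reverse-transcribed and amplified. Labelled products are quantified by capillary electrophoresis; induction is referenced to DMSO.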

[10] = molecular target: Retinoic acid receptor RXR-alpha (Homo sapiens) (UniProt P19793); test: ATG_RXRa_TRANS: Attagene TRANS-FACTORIAL HepG2 Assay for human Retinoid X Receptor alpha (RXRa) (AID 2283012; active = hit-call score of the fitted dose curve at least 0.9, where 1 is the maximum)
How it was run: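 Measures exogenous chimeric NR-GAL4 activity in transfected HepG2 liver cells after 24 h of dosing. Induced reporter mRNA was detected by RT-PCR with capillary electrophoresis, and gain of signal was analysed against DMSO.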

[11] = molecular target: human Retinoid X Receptor beta (RXRb), RXRB (gene 6257) (UniProt P28702); test: ATG_RXRb_TRANS: Attagene TRANS-FACTORIAL HepG2 Assay for human Retinoid X Receptor beta (RXRb) (AID 2283013; active = hit-call score of the fitted dose curve at least 0.9, where 1 is the maximum)
How it was run: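 Chimeric receptor-Gal4 activity was assessed in transiently transfected human HepG2 cells after 24 h exposure. Transcripts from GAL4-UAS reporters were quantified by fluorescent RT-PCR and capillary electrophoresis, with DMSO as negative control and baseline.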

[12] = ATG_PBREM_CIS: Attagene CIS-FACTORIAL HepG2 Assay for human Phenobarbital-responsive Enhancer Module (PBREM) (AID 2282955); settings: HepG2 PBREM cis-reporter, Attagene multiplexed transcription; actives raise or lower the signal
How it was run: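 Endogenous transcription factor activity was read from reporter transcripts in transiently transfected human HepG2 liver cells after 24 h dosing. RT-PCR products were fluorescently labelled, HpaI-cut and sized by capillary electrophoresis; activity fitted bidirectionally against DMSO baseline.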

[13] = molecular target: Hepatocyte nuclear factor 4-alpha (Homo sapiens) (UniProt P41235); test: ATG_HNF4a_TRANS: Attagene TRANS-FACTORIAL HepG2 Assay for human Hepatocyte Nuclear Factor 4 alpha (HNF4a) (AID 2282982; active = hit-call score of the fitted dose curve at least 0.9, where 1 is the maximum); settings: HepG2 HNF4a transactivation reporter, mRNA readout
How it was run: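 In this trans-factorial format, a chimeric HNF4a-GAL4 fusion drives a GAL4-UAS reporter in transfected HepG2 liver cells. After 24 h treatment, reporter mRNA induction is measured by RT-PCR with capillary electrophoresis, relative to DMSO.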

[14] = molecular target: Nuclear respiratory factor 1 (Homo sapiens) (UniProt Q16656); test: ATG_NRF1_CIS: Attagene CIS-FACTORIAL HepG2 Assay for human Nuclear Respiratory Factor 1 (NRF1) Orphan Gene (AID 2282987); settings: HepG2 NRF1 cis-element reporter, Attagene multiplex; actives raise or lower the signal
How it was run: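 Endogenous NRF1-driven reporter transcription in transfected HepG2 cells after 24 h treatment. Readout: RT-PCR products, 6-FAM labelled and resolved by capillary electrophoresis; changes fitted both directions relative to DMSO.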

[15] = molecular target: Cellular tumor antigen p53 (Homo sapiens) (UniProt P04637); test: TOX21_p53_BLA_p3_ratio: Tox21 HCT-116 p53 Agonism Beta-lactamase Assay, Ratio, Phase 3 (AID 2283596; active = hit-call score of the fitted dose curve at least 0.9, where 1 is the maximum)
How it was run: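 Cells were seeded at 4000/well, rested 5 h at 37C, then dosed with DMSO compound solutions (217-fold dilution) for 16 h. CCF4-AM substrate was loaded for 2 h at room temperature, and the 460/530 nm emission ratio was fitted for gain of signal versus DMSO.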

[16] = TOX21_p53_BLA_p5_viability: Viability Assessment in the Tox21 HCT-116 p53 Agonism Beta-lactamase Assay, Phase 5 (AID 2283600; active = hit-call score of the fitted dose curve at least 0.9, where 1 is the maximum)
How it was run: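 Viability is taken from cellular ATP content, measured by luciferase luminescence in the same wells after the beta-lactamase ratio read. Cells are seeded at 4000 per well and exposed to DMSO-dissolved compounds, diluted 217-fold, for 16 h.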

[17] = molecular target: Cellular tumor antigen p53 (Homo sapiens) (UniProt P04637); test: TOX21_p53_BLA_p4_ratio: Tox21 HCT-116 p53 Agonism Beta-lactamase Assay, Ratio, Phase 4 (AID 2283601; active = hit-call score of the fitted dose curve at least 0.9, where 1 is the maximum)
How it was run: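 HCT116 cells carrying an inducible beta-lactamase reporter were plated at 4000 cells/well, rested 5 h, then exposed to compounds in DMSO (217-fold dilution) for 16 h at 37C. CCF4-AM substrate was loaded 2 h at room temperature; 460/530 nm emission ratio scored gain-of-signal versus DMSO.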

[18] = TOX21_p53_BLA_p2_viability: Viability Assessment in the Tox21 HCT-116 p53 Agonism Beta-lactamase Assay, Phase 2 (AID 2283591; active = hit-call score of the fitted dose curve at least 0.9, where 1 is the maximum;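 also: compound exposure lasted 16 h at 37 °C; actives lower the ATP signal meaning cytotoxicity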)
How it was run: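 HCT-116 p53-bla cells (4000/well) rested 5 h at 37C, then received compounds in DMSO (217-fold dilution) for 16 h at 37C, 5% CO2. After the CCF4 read, CellTiter-Glo was added; ATP luminescence was read after 30 min at room temperature.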

[19] = molecular target: Cellular tumor antigen p53 (Homo sapiens) (UniProt P04637); test: TOX21_p53_BLA_p5_ratio: Tox21 HCT-116 p53 Agonism Beta-lactamase Assay, Ratio, Phase 5 (AID 2283599; active = hit-call score of the fitted dose curve at least 0.9, where 1 is the maximum)
How it was run: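 HCT-116 cells carrying a p53-inducible beta-lactamase reporter were seeded at 4000 cells/well and dosed after 5 h with compound in DMSO (217-fold dilution). After 16 h at 37C, CCF4-AM substrate was added for 2 h, and the 460/530 nm emission ratio was scored as gain-of-signal versus DMSO.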

[20] = ATG_GLI_CIS: Attagene CIS-FACTORIAL HepG2 Assay for human Zinc Finger Protein GLI1 (AID 2282945); settings: HepG2, Attagene cis-factorial reporter mRNA, GLI element; actives raise or lower the signal
How it was run: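 HepG2 cells transiently transfected with cis-promoter multiplexed reporter units report endogenous transcription factor activity. After 24 h chemical exposure, reporter mRNA was quantified by RT-PCR, 6-FAM labelling, HpaI digestion and capillary electrophoresis, with bidirectional fitting against DMSO.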

Measured: AC50

Sequence of Nuclear respiratory factor 1 (Homo sapiens) (Q16656 whole entry, looked up): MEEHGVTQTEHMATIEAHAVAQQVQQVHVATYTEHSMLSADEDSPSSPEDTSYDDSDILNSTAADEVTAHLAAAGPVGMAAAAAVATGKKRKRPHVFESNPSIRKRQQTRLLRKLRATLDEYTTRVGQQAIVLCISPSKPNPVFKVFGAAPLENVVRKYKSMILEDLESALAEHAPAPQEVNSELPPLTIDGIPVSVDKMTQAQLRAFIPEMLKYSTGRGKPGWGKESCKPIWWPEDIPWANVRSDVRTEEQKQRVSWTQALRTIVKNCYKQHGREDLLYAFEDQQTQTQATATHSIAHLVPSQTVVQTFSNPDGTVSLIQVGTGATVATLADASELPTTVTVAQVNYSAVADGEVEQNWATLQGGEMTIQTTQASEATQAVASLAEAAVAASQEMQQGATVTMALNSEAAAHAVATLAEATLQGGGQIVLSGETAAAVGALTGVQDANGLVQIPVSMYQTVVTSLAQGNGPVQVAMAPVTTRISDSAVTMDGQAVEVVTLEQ
Sequence of Retinoic acid receptor alpha (Homo sapiens) (P10276 whole entry, looked up): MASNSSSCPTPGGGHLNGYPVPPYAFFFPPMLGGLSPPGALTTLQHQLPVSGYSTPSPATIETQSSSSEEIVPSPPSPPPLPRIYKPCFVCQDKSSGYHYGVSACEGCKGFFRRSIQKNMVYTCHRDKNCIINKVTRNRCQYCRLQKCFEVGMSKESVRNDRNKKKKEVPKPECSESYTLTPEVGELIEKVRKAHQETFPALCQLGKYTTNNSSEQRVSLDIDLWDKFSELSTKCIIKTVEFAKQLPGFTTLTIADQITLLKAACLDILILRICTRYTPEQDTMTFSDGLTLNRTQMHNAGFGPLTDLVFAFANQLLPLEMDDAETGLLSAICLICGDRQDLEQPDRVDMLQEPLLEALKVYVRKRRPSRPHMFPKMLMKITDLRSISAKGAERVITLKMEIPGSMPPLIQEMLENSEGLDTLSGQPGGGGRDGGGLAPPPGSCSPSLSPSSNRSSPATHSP
Sequence of Hepatocyte nuclear factor 3-beta (Homo sapiens) (Q9Y261 whole entry, looked up): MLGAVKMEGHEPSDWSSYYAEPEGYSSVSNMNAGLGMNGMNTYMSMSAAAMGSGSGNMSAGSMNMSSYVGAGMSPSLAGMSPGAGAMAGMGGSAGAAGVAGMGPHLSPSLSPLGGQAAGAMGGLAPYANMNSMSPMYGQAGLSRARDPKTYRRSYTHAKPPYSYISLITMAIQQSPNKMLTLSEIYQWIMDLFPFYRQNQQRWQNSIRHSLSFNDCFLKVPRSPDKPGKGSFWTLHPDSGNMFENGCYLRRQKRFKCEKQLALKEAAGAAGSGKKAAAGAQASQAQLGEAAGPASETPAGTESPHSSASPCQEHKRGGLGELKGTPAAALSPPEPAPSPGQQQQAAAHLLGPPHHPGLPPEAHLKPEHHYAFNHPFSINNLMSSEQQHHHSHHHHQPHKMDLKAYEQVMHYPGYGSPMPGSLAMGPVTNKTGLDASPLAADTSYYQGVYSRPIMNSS
Sequence of human Retinoid X Receptor beta (RXRb), RXRB (gene 6257) (P28702 whole entry, looked up, the tested form may be a part): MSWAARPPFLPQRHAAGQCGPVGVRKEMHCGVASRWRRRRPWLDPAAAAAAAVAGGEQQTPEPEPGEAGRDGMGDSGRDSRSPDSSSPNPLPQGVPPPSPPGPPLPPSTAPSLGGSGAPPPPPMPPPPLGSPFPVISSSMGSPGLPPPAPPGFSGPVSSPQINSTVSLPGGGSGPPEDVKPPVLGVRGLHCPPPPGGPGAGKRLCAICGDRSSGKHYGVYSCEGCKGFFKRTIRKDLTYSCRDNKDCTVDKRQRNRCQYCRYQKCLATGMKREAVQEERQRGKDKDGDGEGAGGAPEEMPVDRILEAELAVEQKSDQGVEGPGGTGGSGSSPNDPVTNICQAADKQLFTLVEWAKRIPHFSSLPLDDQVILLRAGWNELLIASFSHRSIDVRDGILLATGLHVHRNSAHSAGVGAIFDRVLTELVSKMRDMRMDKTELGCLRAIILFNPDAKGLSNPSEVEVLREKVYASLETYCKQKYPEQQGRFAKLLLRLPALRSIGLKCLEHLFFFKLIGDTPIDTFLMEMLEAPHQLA
Sequence of human Peroxisome Proliferator-activated Receptor alpha (PPARa), PPARA (gene 5465) (Q07869 whole entry, looked up): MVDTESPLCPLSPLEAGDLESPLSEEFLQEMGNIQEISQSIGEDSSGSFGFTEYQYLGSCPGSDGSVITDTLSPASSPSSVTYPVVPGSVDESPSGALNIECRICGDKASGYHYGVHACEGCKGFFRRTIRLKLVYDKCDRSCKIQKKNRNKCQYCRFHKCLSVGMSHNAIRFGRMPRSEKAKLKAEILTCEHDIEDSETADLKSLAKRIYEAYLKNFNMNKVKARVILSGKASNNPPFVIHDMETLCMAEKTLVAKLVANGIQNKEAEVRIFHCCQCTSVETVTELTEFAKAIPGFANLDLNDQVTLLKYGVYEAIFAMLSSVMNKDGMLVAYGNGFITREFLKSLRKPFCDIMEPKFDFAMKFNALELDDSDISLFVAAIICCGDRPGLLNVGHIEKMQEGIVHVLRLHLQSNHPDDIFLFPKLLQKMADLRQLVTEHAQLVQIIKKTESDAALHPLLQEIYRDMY
Sequence of Hepatocyte nuclear factor 4-alpha (Homo sapiens) (P41235 whole entry, looked up, the tested form may be a part): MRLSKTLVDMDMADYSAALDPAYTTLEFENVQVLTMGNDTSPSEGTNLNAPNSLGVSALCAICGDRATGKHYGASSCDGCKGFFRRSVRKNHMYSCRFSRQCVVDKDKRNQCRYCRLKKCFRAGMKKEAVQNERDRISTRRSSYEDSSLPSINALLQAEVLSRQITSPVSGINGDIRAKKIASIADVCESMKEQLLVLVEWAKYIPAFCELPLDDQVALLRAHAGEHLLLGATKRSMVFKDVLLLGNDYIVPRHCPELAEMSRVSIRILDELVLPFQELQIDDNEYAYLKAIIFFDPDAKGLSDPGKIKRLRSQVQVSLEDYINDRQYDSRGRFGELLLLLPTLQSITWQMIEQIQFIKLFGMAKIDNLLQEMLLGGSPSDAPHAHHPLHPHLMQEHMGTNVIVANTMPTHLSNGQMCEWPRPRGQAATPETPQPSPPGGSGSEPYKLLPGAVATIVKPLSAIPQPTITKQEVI
Sequence of Cellular tumor antigen p53 (Homo sapiens) (P04637 whole entry, looked up): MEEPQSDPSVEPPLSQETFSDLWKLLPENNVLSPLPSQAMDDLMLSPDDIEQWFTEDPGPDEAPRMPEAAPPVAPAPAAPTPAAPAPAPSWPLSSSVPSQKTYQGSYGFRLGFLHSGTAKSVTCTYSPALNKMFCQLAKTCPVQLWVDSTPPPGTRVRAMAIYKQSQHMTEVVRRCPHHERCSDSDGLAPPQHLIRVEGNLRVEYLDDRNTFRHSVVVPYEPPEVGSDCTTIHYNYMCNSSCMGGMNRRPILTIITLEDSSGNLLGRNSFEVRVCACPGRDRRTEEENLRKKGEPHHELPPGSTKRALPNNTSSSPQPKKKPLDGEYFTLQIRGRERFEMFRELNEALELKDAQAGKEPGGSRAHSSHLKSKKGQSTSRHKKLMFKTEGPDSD
Sequence of Retinoic acid receptor RXR-alpha (Homo sapiens) (P19793 whole entry, looked up, the tested form may be a part): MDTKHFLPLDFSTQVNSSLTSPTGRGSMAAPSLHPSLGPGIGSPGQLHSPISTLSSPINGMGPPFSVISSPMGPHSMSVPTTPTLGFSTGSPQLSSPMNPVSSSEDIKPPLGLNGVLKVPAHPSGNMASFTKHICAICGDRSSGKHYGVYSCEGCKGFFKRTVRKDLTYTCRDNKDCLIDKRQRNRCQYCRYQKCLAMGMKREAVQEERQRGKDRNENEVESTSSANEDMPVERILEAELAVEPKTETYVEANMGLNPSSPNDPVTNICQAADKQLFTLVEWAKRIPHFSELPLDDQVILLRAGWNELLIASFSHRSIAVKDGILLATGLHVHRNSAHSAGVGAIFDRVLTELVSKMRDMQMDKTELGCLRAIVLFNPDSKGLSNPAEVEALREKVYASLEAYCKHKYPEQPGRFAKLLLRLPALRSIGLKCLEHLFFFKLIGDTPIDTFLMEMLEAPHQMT

Cc1cc(O)cc(C)c1Cl
active: [1] 79.6 µM | [11] 48.8 µM
inactive: [2] | [3] | [4] | [5] | [6] | [7] | [8] | [9] | [10]

Clc1ccc(Sc2cc(Cl)c(Cl)cc2Cl)cc1
active: [11] 7.54 µM
not listed: [7] | [8] | [9] | [18] | [19] | [20]
inactive: all other assays above

CCCOCCC
not listed: [2] | [6] | [7] | [10] | [15] | [16] | [20]
inactive: all other assays above

CCCC(=O)OC
inactive: [1] | [2] | [20] | [3] | [4] | [5] | [14] | [9] | [15] | [19]

CCCCOC(=O)COc1ccc(Cl)cc1Cl
not listed: [3] | [5] | [6] | [9] | [10]
inactive: all other assays above

CC(C)=CCOC(=O)c1ccccc1
not listed: [4] | [9] | [12] | [13] | [15]
inactive: all other assays above

CC(=O)CCc1ccccc1
not listed: [3] | [6] | [7] | [10] | [11] | [13]
inactive: all other assays above

COC(=O)[C@]1(C)CCC[C@@]2(C)[C@H]1CC=C1C=C(C(C)C)CC[C@@H]12
not listed: [5] | [6] | [9] | [13] | [16] | [17] | [19] | [20]
inactive: all other assays above

Cc1ccnc(N)c1
not listed: [2] | [5] | [9] | [13] | [14] | [15] | [16] | [17]
inactive: all other assays above

CCOc1ccc2c(c1)C(C)CC(C)(C)N2 (centres undefined)
inactive: [1] | [3] | [5] | [12] | [6] | [14] | [8]
active: [11] 37.7 µM

C=C(C)C(=O)OCCCCCC
not listed: [6] | [11] | [12] | [15]
inactive: all other assays above

[O-][n+]1ccc(Cl)cc1
inactive: [1] | [20] | [3] | [4] | [12] | [13] | [14] | [8] | [9] | [11]

CCCCCCC1CCC(=O)O1 (centres undefined)
not listed: [2] | [3] | [8] | [14] | [16] | [17] | [19]
inactive: all other assays above

O=C1CCCCCCCCCCCCCC1
active: [10] 26.5 µM | [11] 13 µM
not listed: [4] | [9] | [13] | [16] | [17] | [18] | [20]
inactive: all other assays above

Sc1nc2ccccc2s1
active: [6] 19.3 µM | [18] 0.000211 µM | [16] 0.000128 µM
not listed: [8] | [13] | [14] | [20]
inactive: all other assays above

C=CCOCC(CC)(CO)COCC=C
not listed: [7] | [9] | [10] | [13] | [17] | [19] | [20]
inactive: all other assays above

C=CC(C)(CCC=C(C)C)OC(=O)c1ccccc1 (centres undefined)
active: [5] 177 µM
not listed: [11] | [12] | [13]
inactive: all other assays above

CCc1cc(C(N)=S)ccn1
not listed: [2] | [7] | [10] | [12]
inactive: all other assays above

O=C(c1ccccc1)c1ccccc1O
active: [11] 75.9 µM
inactive: [1] | [20] | [3] | [12] | [6] | [7] | [14] | [8] | [9] | [10]

CC/C=C\CC/C=C/C(OCC)OCC
active: [5] 136 µM | [8] 100 µM
inactive: [1] | [2] | [3] | [4] | [12] | [6] | [13] | [7] | [9]

CCOC(=O)CC(=O)OCC
not listed: [5] | [7] | [8] | [11] | [12] | [20]
inactive: all other assays above

Source: PubChem BioAssay (EPA / NIEHS)
